Bioassay records: PubChem, several laboratories
Most compounds without a hit are left out; they make up all but 0.74% or so of the library.
Rv3671c inh = Rv3671c serine protease inhibitors, primary screen, biochemical, fluorescence polarization, M. tuberculosis H37Rv; P9WHR9; inhibition, % at 5.96 µM; actives 0.048% (n = 320,000); in the data active = inhibition above about 38%;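 also: extracellular domain of Rv3671c used as enzyme; 0% = enzyme with DMSO and 100% = no enzyme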
MazEF act = activators of E. coli MazEF toxin-antitoxin RNase, primary screen, biochemical, fluorescence, uHTS; actives 0.32% (n = 350,000); activation, % at 20 µM; FAM/BHQ RNA-DNA oligo cleavage fluorescence, 5 h; in the data active = activation above about 50%
Target sequence (P0AE70 whole entry, looked up): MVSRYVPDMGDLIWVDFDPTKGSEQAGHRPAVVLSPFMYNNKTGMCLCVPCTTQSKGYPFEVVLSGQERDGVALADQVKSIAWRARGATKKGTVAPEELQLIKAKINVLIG
UGM FP inh = M. tuberculosis UGM enzyme inhibitors, primary screen, biochemical, fluorescence polarization, single point; purified UGM, fluorescence polarization probe displacement; inhibition, % at 10 µM; actives 0.06% (n = 320,000); AID 504406, 2011; in the data active = inhibition above about 10%, passing the limit was not always enough
Target sequence (P9WIQ1 whole entry, looked up): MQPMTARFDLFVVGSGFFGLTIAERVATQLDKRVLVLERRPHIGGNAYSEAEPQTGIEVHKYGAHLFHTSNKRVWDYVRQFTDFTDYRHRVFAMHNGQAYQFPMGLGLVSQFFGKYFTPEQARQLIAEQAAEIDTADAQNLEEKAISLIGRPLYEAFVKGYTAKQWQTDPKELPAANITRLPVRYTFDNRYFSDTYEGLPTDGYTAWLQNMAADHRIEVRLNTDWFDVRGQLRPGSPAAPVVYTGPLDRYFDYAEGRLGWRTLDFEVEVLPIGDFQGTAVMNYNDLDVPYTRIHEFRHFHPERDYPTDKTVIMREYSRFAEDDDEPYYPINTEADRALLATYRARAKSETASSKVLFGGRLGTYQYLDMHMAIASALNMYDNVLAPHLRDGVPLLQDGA
Mtb betalactam = beta-lactam sensitization of Mtb H37Rv, H37Rv; M. tuberculosis H37Rv growth with meropenem, percent inhibition; inhibition, % at 25 µM; actives 0.27% (n = 330,000); AID 434955, 2010; call rule not given here;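 also: growth measured after seven days incubation then overnight dye step; 0% = bacteria only wells and 100% = bacteria with antibiotic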
BH1578 lux ind = inducers of Vibrio cholerae quorum light production without autoinducers, primary screen, BH1578 luxS cqsA deficient, single point | activation, % at 18.7 µM | V. cholerae BH1578 lux reporter, luminescence, 6 h | actives 0.16% (n = 350,000); in the data active = activation mostly above about 9.7%, no sharp cut-off
FadD28 FP inh = inhibitors of FadD28 bisubstrate probe binding, primary screen, biochemical, fluorescence polarization, single point; actives 0.22% (n = 360,000); Mycobacterium tuberculosis FadD28 fatty-acid-AMP ligase; inhibition, % at 12.5 µM; in the data active = inhibition above about 8.5%, passing the limit was not always enough
The depositor's hits bear a star; i = inactive; u = inconclusive; x = not tested or not shown; + = active, no number.

SMILES | Rv3671c inh | MazEF act | UGM FP inh | Mtb betalactam | BH1578 lux ind | FadD28 FP inh
CCCn1c(O)c(N=N)c2ccccc21 | -2 | 5 | -2 | -5 | + | -2
COc1ccc(NC(=O)c2ccccc2-c2ccccc2C(=O)O)cc1 | -3 | 0 | 1 | 45 | -1 | -2
CCN1C(=O)[C@H]2[C@@H](c3ccc(-c4ccccc4)cc3)N[C@@](CC(C)C)(C(=O)OC)[C@H]2C1=O | 5 | -1 | 2 | -9 | i | -4
CCc1ccc[n+](-c2nc3ccccc3nc2C(=C=[N-])C#N)c1 | -2 | 578* | 1 | -1 | i | 0
COc1cccc(/C=N/n2c(C3CCCCC3)n[nH]c2=S)c1OC | 1 | 2 | 0 | u | i | 0
CC1(C)c2ccccc2N2CCC(=O)NC21/C=C/c1ccco1 (stereo not given) | -8 | 106* | 1 | -15 | i | 2
Cc1[nH]c2ccccc2c1/C=N/NC(=O)c1cccc(S(=O)(=O)Nc2ccccc2Cl)c1 | -6 | 7 | 3 | 0 | i | -1
CC12CCC(=O)N1C(C(=O)NNC(=O)COc1ccccc1F)CS2 (stereo not given) | -8 | 6 | 1 | -10 | i | -2
COc1cccc(CN(C)C(=O)CSCC(=O)Nc2cc(C)on2)c1OC | -6 | 1 | 3 | -10 | -1 | -1
Cc1ccccc1N/N=C/c1c(C)nc2ccccn12 | -1 | 4 | 3 | 96 | i | 1
COC(=O)c1ccc2nc(-c3ccc(F)cc3)c(Cc3ccsc3)n2c1 | x | x | x | x | x | -9
O=C(CN1C(=O)/C(=C\c2ccco2)SC1=S)Nc1ccc(O)cc1C(=O)O | 6 | 8 | -2 | 1 | 0 | 36*
O=[N+]([O-])c1ccc(/C=N/n2c(CO)nc3ccccc32)s1 | -11 | 99* | 1 | 100 | i | -1
CC1=NN(c2ccc([N+](=O)[O-])cc2)C(=O)C1 | x | 2 | x | x | -6 | 14*
Cc1ccc(NC(=O)c2ccc3c(c2)OCCO3)cc1S(=O)(=O)Nc1cccc(Cl)c1 | -206 | 12 | -1 | 6 | 0 | -3
CCc1nc2c(OCc3ccccc3)cccn2c1N(C)C(=O)C(C)C | x | x | x | x | 0 | -1
CCN1C(=O)c2cccc3c(N)ccc(c23)C1=O | 23 | i | 37* | -3 | -1 | -4
O=c1cc(CSc2nnc(COc3ccc(Cl)cc3)o2)c2ccccc2[nH]1 | -13 | 51* | -1 | 3 | 0 | -3
CC1Sc2ccc(S(=O)(=O)N3CCC(C(=O)NCc4ccccc4)CC3)cc2NC1=O (stereo not given) | -4 | 5 | 1 | -2 | -1 | -1
N#CC1CC(c2ccc([N+](=O)[O-])cc2)=NN1c1ccc([N+](=O)[O-])cc1 (stereo not given) | 5 | 563* | 4 | -2 | -1 | -4
O=C(CC(=O)N/N=C\c1c(Cl)cccc1Cl)NCc1ccccc1 | 9 | -4 | -2 | -2 | 5.6* | -2
CCn1c(O)c(N=N)c2ccccc21 | -13 | 8 | 1 | -1 | 0 | -5
COc1ccc(NC(=O)COC(=O)C2CCN(S(=O)(=O)c3cccs3)CC2)cc1OC | 8 | -2 | 2 | 2 | i | 0
CC(=O)[C@@]1(O)Cc2c(O)c3c(c(O)c2[C@H](O[C@H]2C[C@H](N)[C@H](O)[C@H](C)O2)C1)C(=O)c1ccccc1C3=O | x | x | x | x | -1 | 74*
COc1ccc(CCOC(=O)c2ccc(N)c([N+](=O)[O-])c2)cc1 | 2 | -3 | 2 | 100 | i | -2
SMILES | Rv3671c inh | MazEF act | UGM FP inh | Mtb betalactam | BH1578 lux ind | FadD28 FP inh
CCN1C(=O)NC(=O)/C(=C\c2cn(CC(=O)N3CCCC3)c3ccccc23)C1=O | -13 | -199 | 52* | 12 | 0 | x
CCOC(=O)N1CCN(c2ncnc3c2oc2nc(C(C)C)c4c(c23)CCC4)CC1 | 1 | 55* | -1 | 3 | -2 | -5
CCN(CC)S(=O)(=O)c1cc(C(=O)OCC(=O)Nc2c(F)cccc2F)ccc1F | -4 | -8 | -2 | 2 | i | -5
COc1ccc(-c2cc(C)no2)cc1S(=O)(=O)N1CCOc2ccc(C)cc21 | -14 | 76* | 0 | 0 | 0 | -5
COc1ccccc1C(=O)Nc1ccc2c3c(cccc13)CC2 | -2 | 16 | -1 | x | 0 | 0
O=C(CCN1C(=O)/C(=C/c2ccco2)SC1=S)Nc1ccc(O)cc1C(=O)O | x | -21 | -1 | 9 | i | 21*
C#CCSc1nnnn1-c1ccc(OCC)cc1 | 6 | 1 | 3 | 2 | 607* | -4
Cc1ccc[n+](-c2nc3ccccc3nc2C(=C=[N-])C#N)c1 | 4 | 0 | -1 | -8 | -2 | 1
O=C1C2C3C=CC(C3)C2C(=O)N1CCN1CCN(S(=O)(=O)c2ccc3ccccc3c2)CC1 (stereo not given) | 8 | -6 | 10* | -8 | 0 | -1
CC(C)CC(=O)Nc1ccccc1N1CCN(c2ccccc2)CC1 | 0 | 7 | -1 | -4 | 0 | -3
O=c1[nH]c(=O)n(Cc2ccccc2Cl)c(O)c1C=Nc1ccc(F)cc1 | 13 | 53* | 2 | 4 | i | -2
CCCCCCN1C[C@H](n2cc(C3CC3)nn2)[C@@H](O)C[C@@H]1c1ccc(OC)cc1 | x | -9 | x | x | -1 | -5
CCN(CC)Cc1cc(C(=O)O)c(-c2ccccc2)o1 | 4 | 7 | 2 | -10 | -6 | -1
CCOc1ccc(NC(=O)/C=C/c2ccccc2)c([N+](=O)[O-])c1 | -9 | 8 | 1 | -5 | 0 | 0
CN1CCCN=C1COC(=O)C(O)(c1ccccc1)C1CCCCC1 (stereo not given) | 6 | 4 | 0 | 1 | 29* | -3
O=[N+]([O-])c1ccc(-c2nc(Cl)c3c(n2)CCCC3)o1 | x | 5 | x | x | 30* | -2
COc1cc(OC)c2c(O)c3c(c(-c4c5c(c(O)c6c(OC)cc(OC)cc46)CO[C@@H](C)[C@H]5O)c2c1)[C@H](O)[C@H](C)OC3 | 9 | -69 | 0 | -2 | 0 | 10*
COc1cccc(C(=O)/C=C/Nc2ccc(S(=O)(=O)Nc3onc(C)c3C)cc2)c1 | -5 | 6 | 2 | 5 | 0 | -1
CCC(C)C(N)C1=NC(C(=O)N[C@@H](CC(C)C)C(=O)N[C@H](CCC(=O)O)C(=O)N[C@H](C(=O)N[C@H]2CCCCNC(=O)[C@H](CC(N)=O)NC(=O)[C@@H](CC(=O)O)NC(=O)[C@H](Cc3cnc[nH]3)NC(=O)[C@@H](Cc3ccccc3)NC(=O)[C@H]([C@@H](C)CC)NC(=O)[C@@H](CCCN)NC2=O)[C@@H](C)CC)CS1 (stereo not given in full) | x | 387* | x | x | 0 | -2
Cc1cc(C)n2[nH]c(=O)cc2n1 | x | 5 | x | x | i | -4
